# Reference: PubChem BioAssay AID504329 (Southern Research Specialized Biocontainment Screening …, 2011)
# The whole screen tested about 340,000 compounds, of which about 1,000 (0.29%) were called active. Cut-off read from the data, not from the text of the source: inconclusive = inhibition above about 27% without an active follow-up result; inactive = below that. Only a sample is shown. Results with a measured potency or affinity are listed apart.
# Assay: NS1A inhibition, H1N1 influenza, cell based functional assay (AID 504329)
# Conditions: percent inhibition, at 12.5 µM, stronger effect = higher value
row,SMILES,inhibition
1,COc1ccc(-n2c(=O)c3ccccc3n(CC(=O)NC3CCCCC3)c2=O)cc1OC,10.9% (inactive)
2,O=S(=O)(c1ccc(Cl)cc1)N1CCCC1c1cccnc1 (stereo unspecified),-6.92% (inactive)
3,COc1ccc(CNC(=O)C(OC(=O)c2ccco2)c2ccccc2F)cc1 (stereo unspecified),4.89% (inactive)
4,COc1cc(C(=O)NCc2nnc(SCC(=O)N3CCCCCC3)o2)cc(OC)c1OC,0.67% (inactive)
5,CC[C@@]1(C(=O)OC)N[C@H](CN(C)S(=O)(=O)c2ccc(C(C)(C)C)cc2)[C@@H]2C(=O)N(Cc3ccccc3)C(=O)[C@@H]21,-9.1% (inactive)
6,Cc1ccc(Nc2nc(N)nc(-c3oc4ccccc4c3C)n2)cc1,-6.47% (inactive)
7,COc1cc(/C=N/NC(=O)C(=O)Nc2ccccn2)ccc1O,-6.98% (inactive)
8,O=C(Nc1ccccn1)C(=O)Nc1ccccn1,-1.25% (inactive)
9,O=C(NCc1ccccn1)C(=O)N/N=C/c1ccc2c(c1)OCO2,-4.91% (inactive)
10,Cc1cc(/C=N/NC(=O)C(=O)NCc2ccccn2)c(C)n1-c1ccccc1,-2.44% (inactive)
11,COc1ccc(-c2c(C)nc3c(-c4ccc(F)cc4)cnn3c2N)cc1,-14.5% (inactive)
12,COc1cc(C(=O)NC2=NCCS2)ccc1OCc1c(C)noc1C,-1.34% (inactive)
13,O=C(CNC(=O)c1cccc(N2C(=O)c3ccccc3C2=O)c1)Nc1ccc(F)c(F)c1,-11.5% (inactive)
14,Cc1c(O)c(CN2CCCC2)cc2c1oc(=O)c1ccccc12,-0.95% (inactive)
15,COc1cc(Br)cc(CN2CCN(c3ncccn3)CC2)c1O,-10.6% (inactive)
16,COc1cccc(C(=O)Oc2c(CN3CCOCC3)cc(Cl)c3cccnc23)c1,4.96% (inactive)
17,COc1cc(Br)cc(CN2CCN(C)CC2)c1O,2.34% (inactive)
18,Cc1ccc2c(c1)N(CCC(=O)NC1CC1)C(=O)C(C)O2 (stereo unspecified),-4.26% (inactive)
19,COC(=O)c1cc(NC(=S)Nc2cc(Cl)cc(Cl)c2)cc(C(=O)OC)c1,-5.67% (inactive)
20,CN(Cc1ccc(F)cc1)C(=O)c1ccc(NC(=O)CC2SC(N3CCCC3)=NC2=O)cc1 (stereo unspecified),9.52% (inactive)
21,Cc1ccc(OCc2nnc(SCC(=O)Nc3ncc(C)s3)o2)cc1,-2.25% (inactive)
22,CCCC(=O)Nc1ccc(NC(=O)c2cccs2)cn1,20.7% (inactive)
23,CN(C)c1ccc(CN(C)C2CCCCC2)cc1,-7.34% (inactive)
24,CN(C)c1ccc(CCc2ccc(N)cc2)cc1,14.3% (inactive)
25,CCN(Cc1ccccc1)c1ccccc1,-3.09% (inactive)
26,NC(N)=N/N=C/c1ccc(N(c2ccccc2)c2ccccc2)cc1,-36.1% (inactive)
